Source: PubChem BioAssay (several laboratories)
A selection: hits, their analogues and other compounds. The true share with any hit is near 1.8%.
Bfl-1 A1 inh = inhibitors of the anti-apoptotic protein A1, read as caspase activation; caspase activation, % (no concentration beside the values); 0.066% of 330,000 active; MEF A1-2A-BIM cells, Caspase-Glo 3/7 luminescence, 3 h; percent of clofoctol response, vehicle zero;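 active = over half of replicate activation scores above 10%, or exactly half above 10 with the replicate mean above 10; inconclusive = replicate mean below 10 yet half the replicates above 10; inactive = over half of replicates below 10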
ARNT-TACC3 inh = ARNT/TACC3 interaction disruption | inhibition, % at 9.99 µM | 0.66% of 390,000 active | Q9Y6A5 | AlphaScreen His-ARNT PAS-B/GST-TACC3 binding, luminescence; TACC3 fragment carries E629A point mutation;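 active = mean inhibition of replicates at least 50% and at least half of replicates each reaching 50%; inconclusive = half or more replicates reach 50% but mean below 50%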;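 note: 0% = complete ARNT plus TACC3 wells and 100% = ARNT alone without TACC3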
aDG glyco up = increases alpha dystroglycan glycosylation. Pro5-aDG cells, alpha-DG glycosylation AlphaScreen (IIH6); 0% Pro5, 100% B10-LARGE cell signal. activation, % at 10 µM. 0.22% of 360,000 active. AID 624168;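 active = activation of at least 8% versus controls, or a plate z-score of at least 8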;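 note: Pro5 are CHO cells carrying HIG-tagged alpha-DG that lacks glycosylation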
SUMO Mot1 rescue = inhibitors of SUMOylation pathway: yeast Mot1-301 growth rescue | growth rescue, % at 18.8 µM | 1% of 320,000 active | S. cerevisiae Mot1-301 growth rescue, ATP luminescence, 38.5C; percent above DMSO median, 100 means doubled | AID 2716;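 active = every valid replicate shows activation above 250% relative to neutral control wells; inactive = the rest, any valid replicate at or below 250%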;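 note: OY570 slx delta 5 strain wells were the positive control but not used for scaling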
AI-2 QS modul = modulators of Vibrio harveyi AI-2 quorum sensing system; Vibrio harveyi JMH597 AI-2 luminescence/OD600 ratio, 9 h; stronger effect = lower value; strain lacks LuxN and CqsS sensors; 0 = neutral-control median; activity change, % at 7.5 µM; 0.4% of 300,000 active; AID 2094; in the data active = activity change below about -75%, passing the limit was not always enough; inconclusive = no clear call, values can overlap the other calls;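 note: luminescence divided by OD600 gain over 9 h not by final OD600 alone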
Mot1 SUMO dose = inhibits SUMO pathway, affecting Mot1-301 yeast growth. 2,300 tested, under 10 active. S. cerevisiae Mot1-301 galactose growth, ATP luminescence, 24 h; -100 = growth of slx-deleted rescue strain. shares compounds with SUMO Mot1 rescue. growth activity, percent, % at 42 µM;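 active = Signal drops as the depositor expects, and the fitted half-maximal dose is no more than ten times the top valid tested dose; inconclusive = Poor fit, or a flat curve whose signal drops by 30% to 70%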;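 note: more negative values mean stronger growth rescue toward the control strain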
* marks the source's active call; other numbers are inactive results; ? = inconclusive; nt = not tested or not shown; + = active, no number; [ ] = dose if it differs, or a comment.

SMILES | Bfl-1 A1 inh | ARNT-TACC3 inh | aDG glyco up | SUMO Mot1 rescue | AI-2 QS modul | Mot1 SUMO dose
COc1ccc(-c2sc3ccccc3c2-c2ccc(OCCN(C)C)cc2)cc1 | 1 | 11 | 4 | 24 | nt | nt
O=C(CSc1nnc(-c2ccc(F)cc2)c2ccccc12)Nc1cccc(Cl)c1 | 0 | -67 | 1 | 0 | 11 | nt
CCN(CC(=O)NCc1cccs1)CC(=O)Nc1ccc(C(N)=O)cc1 | -1 | 8 | 0 | -15 | nt | nt
N/C(=N\N=C\c1ccc(O)c(O)c1)c1nonc1N | -8 | 7 | 0 | 7 | -1 | nt
C=CCNC(=O)NC(=O)COC(=O)CCCSc1nc2ccccc2[nH]1 | -1 | -5 | 0 | 612* | 31 | 0
N#CC1=C(N)Nc2ncnn2C1c1ccc([N+](=O)[O-])cc1 (stereo not given) | 1 | 12 | 0 | 599* | 10 | 0
COc1ccc(CCNC(=O)c2ccc([N+](=O)[O-])cc2Cl)cc1OC | 0 | -2 | 0 | 11 | 24 | nt
O=C(COc1ccc2ccc(=O)oc2c1)NC1CCCC1 | 0 | nt | 0 | 7 | 1 | nt
COc1ccc(CC(=O)NCCN2CCOCC2)cc1 | 4 | -13 | 0 | 395* | 15 | 0
COc1ccc(C(CNC(=O)Cc2cccs2)N(C)C)cc1 (stereo not given) | 1 | -3 | 0 | 7 | 15 | nt
COc1ccc(NC(=O)c2ocnc2C)cc1OC | 0 | -12 | 0 | -19 | 6 | nt
COc1cccc(C(=O)Nc2ccc(C(F)(F)F)n(C)c2=O)c1 | -7 | nt | 0 | 84 | -8 | nt
Oc1ccc(Br)cc1/C=N/n1c(COc2ccccc2)n[nH]c1=S | 0 | 3 | 0 | 679* | 74 | 0
Cc1cc(CNC(=O)C2CCC(=O)N(Cc3ccccc3F)C2)on1 (stereo not given) | 0 | -4 | 0 | 654* | 30 | 1
C=CCNC(=O)c1onc(CSc2cccc(C)c2)c1C(=O)O | -1 | 0 | 0 | 775* | 9 | 1
O=C(N/N=C/c1cccs1)c1cncc(Br)c1 | 1 | 1 | 0 | 470* | 8 | -1
Nc1nonc1C(=O)N/N=C/c1ccc(-c2ccc(Cl)c(C(=O)O)c2)o1 | 0 | 21 | 0 | 1 | 10 | nt
CCC(=O)N(C1=C(NC)C(=O)c2ccccc2C1=O)C(C)C | 0 | 16 | 1 | 19 | 1 | nt
CCN(CC)C(=O)c1sc2nc(-c3ccncc3)[nH]c(=O)c2c1C | 1 | nt | 0 | -22 | 19 | nt
CC(=O)c1c(COC(=O)c2ccc(F)cc2)nc2ccccc2[n+]1[O-] | 0 | nt | 0 | 4 | 31 | nt
c1ccc(CCNc2ncnc3sccc23)nc1 | 0 | 0 | 0 | 107 | -8 | nt
Cc1cc(C)c[n+](-c2nc3ccccc3nc2[N-]S(=O)(=O)c2ccc(Br)s2)c1 | -1 | nt | 0 | 379* | 34 | 0
CCOCCn1c(-c2ccc(OC)cc2)nc2ccccc21 | 0 | -8 | 0 | 477* | 26 | 0
CC(C)C(NC(=S)Nc1ccccc1)C(=O)O (stereo not given) | -1 | 1 | 0 | 956* | 38 | -1
COc1ccc(OC)c(CCNC(=O)c2ccc3c(c2)N(Cc2ccc(F)cc2)CCS3)c1 | 0 | 20 | 0 | 365* | nt | 0
SMILES | Bfl-1 A1 inh | ARNT-TACC3 inh | aDG glyco up | SUMO Mot1 rescue | AI-2 QS modul | Mot1 SUMO dose
CCOC(=O)c1c(C)oc2c1cc(O)c1ccccc12 | 0 | 5 | 0 | 89 | 15 | nt
Cc1ccc([C@H]2C(C(=O)O)=C[C@@H](C(C)(C)C)N2S(=O)(=O)c2ccc(C)cc2)cc1 | -1 | -7 | 0 | 24 | nt | nt
CCOC(=O)c1ccc(NCc2ccc(N(C)C)cc2)cc1 | nt | 1 | 0 | 126 | 9 | nt
NC(=O)NC(=O)COC(=O)/C=C/c1cccs1 | 0 | 4 | 0 | 405* | 9 | 0
O=c1[nH][nH]c(C(F)(F)F)c1C=NCc1cccs1 | 1 | 3 | 0 | + | 19 | 0
CS(=O)(=O)NCc1ccc(C(=O)NC2CCCCC2)cc1 | 0 | nt | 0 | 617* | 27 | 0
O/N=C/c1ccc(OCc2ccccc2)c(Cl)c1 | -6 | nt | 0 | 153 | 14 | nt
CCN(CC)CCNC(=O)CCn1c(=S)[nH]c2cc3c(cc2c1=O)OCO3 | 1 | 0 | 0 | + | 19 | 0
O=C(N/N=C/c1c(Cl)cccc1Cl)c1cccc(F)c1 | -2 | 3 | 0 | 11 | -2 | nt
O=c1c2ccccc2ncn1Cc1ccc(Cl)cc1 | ? | -3 | 0 | 987* | 5 | 0
CCCCOCCCNS(=O)(=O)Cc1ccccc1 | 1 | -11 | 0 | 366* | 26 | 0
O=c1[nH]cnc2ccc([N+](=O)[O-])cc12 | 1 | 2 | 0 | 397* | 11 | 0
Cc1ccc(NC2CC(=O)N(c3ccc(N4CCCCC4)cc3)C2=O)cc1 (stereo not given) | 1 | -3 | 0 | 680* | 12 | 0[21 µM]
CCOC(=O)NC1(Nc2ccc(C)cc2)Oc2ccccc2O1 | 1 | 1 | 0 | 445* | 21 | 0
C=CCN(C(=O)CNC(=O)c1ccco1)C(C(=O)NC1CCCCC1)c1ccccc1 (stereo not given) | 2 | nt | 1 | 737* | 39 | 0
CC1(C)C2CC=C(/C=N/NC(=S)Nc3cccnc3)C1C2 (stereo not given) | 1 | -3 | 0 | 745* | 6 | 0
CCC(=O)N[C@@H]1CC[C@H](CCNS(=O)(=O)c2ccc(Cl)cc2)O[C@H]1CO | nt | -6 | nt | nt | nt | nt
COCC(=O)NNC(=O)c1ccccc1OC | 0 | -5 | 0 | 438* | 33 | 0
CC1Cc2ccccc2N1CC(=O)NC(=O)NC1CCCC1 (stereo not given) | 1 | 8 | 0 | -4 | 12 | nt
